Only some compounds are listed: those with a hit (about 1.6% of all), similar ones and a draw of the others.
KCNQ2 inh – KCNQ2 (rat) channel inhibition. O88943. CHO-K1 KCNQ2, FluxOR thallium flux, 20 min; active compounds read low. B-score at 10 µM. 310,000 tested, 1.1% active. AID 2156;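 active = fluorescence ratio B-score at most minus 3 library SDs, with starting brightness B-score within 2 library SDs, cut at about -5.5 in these data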
KCNQ2 pot – KCNQ2 (rat) channel potentiation. CHO-K1 KCNQ2, FluxOR thallium flux fluorescence; active compounds read high. 310,000 tested, 0.54% active. O88943. B-score at 10 µM;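 active = fluorescence ratio B-score at least 3 SD of library B-scores, with initial fluorescence B-score within 3 of them, cut at about 5.3 in these data; same plate scores as AID 2156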;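 note: B-score of peak minus minimum over baseline fluorescence ratio after K+ and Tl+ stimulus; positive B-score means potentiation of KCNQ2 with more thallium influx and brighter signal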
KCNQ2 block conf – rat KCNQ2 channel inhibition, confirmatory screen; 1,000 tested, 57% active; activity change, negative = inhibition, % at 10 µM; KCNQ2-expressing cells, thallium flux; active compounds read low; shares compounds with KCNQ2 inh
KCNQ1 spec – selectivity of KCNQ2 inhibitors against human KCNQ1 | shares compounds with KCNQ2 inh | KCNQ1-expressing cells, FluxOR thallium flux fluorescence; active compounds read low | activity change, negative = inhibition, % at 10 µM | 1,000 tested, 15% active | AID 493026;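 active = activity change at least 3 SD of negative controls below their mean in both duplicate wells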;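 note: CHO cells stably transfected with KCNQ1 and depolarized by potassium stimulus; peak minus minimum fluorescence over baseline after thallium addition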
Target sequence (P51787 whole entry, looked up): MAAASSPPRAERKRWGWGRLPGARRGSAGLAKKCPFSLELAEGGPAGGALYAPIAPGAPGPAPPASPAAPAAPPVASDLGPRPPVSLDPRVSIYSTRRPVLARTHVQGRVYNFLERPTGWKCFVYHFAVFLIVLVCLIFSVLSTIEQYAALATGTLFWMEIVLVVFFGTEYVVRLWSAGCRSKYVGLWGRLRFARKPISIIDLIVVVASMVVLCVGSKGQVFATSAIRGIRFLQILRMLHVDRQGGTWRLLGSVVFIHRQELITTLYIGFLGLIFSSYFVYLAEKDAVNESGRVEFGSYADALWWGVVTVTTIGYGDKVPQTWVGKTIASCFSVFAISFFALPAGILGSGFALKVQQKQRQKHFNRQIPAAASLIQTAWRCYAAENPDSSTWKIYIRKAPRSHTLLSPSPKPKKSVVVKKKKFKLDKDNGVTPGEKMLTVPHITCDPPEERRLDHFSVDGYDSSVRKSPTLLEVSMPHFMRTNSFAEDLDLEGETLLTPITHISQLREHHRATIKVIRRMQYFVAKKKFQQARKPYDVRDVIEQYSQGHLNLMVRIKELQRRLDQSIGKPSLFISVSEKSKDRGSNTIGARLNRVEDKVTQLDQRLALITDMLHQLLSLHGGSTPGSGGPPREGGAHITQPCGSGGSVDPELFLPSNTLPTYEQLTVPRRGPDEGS
CHO Tl ctr – KCNQ2 inhibitor counter-screen hit in parental CHO cells; thallium flux counter-screen; active compounds read low; 1,000 tested, 14% active; AID 493029; shares compounds with KCNQ2 inh; activity change, % at 10 µM
KCNQ2 patch conf – confirmation of rat KCNQ2 potassium channel inhibitors; shares compounds with KCNQ2 inh; KCNQ2-expressing cells, automated patch clamp current; calls only at 10 µM; 550 tested, 49% active
Numbers stand for hits; - = inactive; . = no result given; + = active, no number. Unless noted, the rule behind the calls is not given here.

SMILES | KCNQ2 inh | KCNQ2 pot | KCNQ2 block conf | KCNQ1 spec | CHO Tl ctr | others
O=C(Nc1ccccc1F)C1CC1c1ccccc1 (stereo not given) | - | - | . | . | .
CCOC(=O)c1c(C)nc(C)c2c(=O)oc3ccccc3c12 | - | . | . | . | .
COc1cccc(CN2CC(C(=O)N(C)CC3CCOCC3)CCC2=O)c1 (stereo not given) | - | - | . | . | .
COc1ccc(C(=O)CSc2nnc(CN3CCCCC3)n2-c2ccc(Cl)cc2)cc1OC | - | . | . | . | .
CN(C(=O)CCN1C(=O)c2ccccc2C1=O)c1ccccc1 | - | . | . | . | .
Cc1nnc(NC(=O)c2cc(-c3ccncc3)nc3c(C)cccc23)s1 | - | - | . | . | .
COc1ccc(C(=O)Oc2cc(C)c(CN3CCOCC3)cc2C)cc1OC | - | . | . | . | .
COc1cccc(Oc2ccc(C(F)(F)F)cc2NC(=O)c2cccc(F)c2)c1 | -7.1 | - | -26% | - | - | KCNQ2 patch conf=-
Clc1ccc(CSc2cc3c(nn2)-c2ccccc2CC3)cc1 | -10.4 | - | -37.5% | -41.0% | -28.5% | KCNQ2 patch conf=-
O=C(Nc1cccc(Cl)c1)C1CC1c1ccccc1 (stereo not given) | - | - | . | . | .
CCNC(=O)C12CCC(C)(C(=O)O1)C2(C)C (stereo not given) | - | - | . | . | .
COc1ccc(N2CCN(C(C)C(=O)Nc3nnc(C)s3)CC2)cc1 (stereo not given) | - | . | . | . | .
CCCCN(C)CC(O)Cn1cc(/C=C/C(=O)c2ccc(C)cc2)c2ccccc21 (stereo not given) | -9.7 | - | - | - | -
CSCCC(NC(=O)c1ccccc1Br)C(=O)N1CCCC(C(F)(F)F)C1 (stereo not given) | -9.3 | - | -16% | - | - | KCNQ2 patch conf=+
O=C(Nc1cc(S(=O)(=O)N2CCCCC2)ccc1N1CCCCC1)C1CC1 | - | . | . | . | .
CN(Cc1ccccc1NS(=O)(=O)c1ccc2ccccc2c1)C1CCCCC1 | - | . | . | . | .
CC1CCN(C(=O)c2cc(Cl)ccc2NC(=O)c2ccco2)CC1 | - | - | . | . | .
CCOC(=O)c1cn2nc(-c3ccc(OC)cc3)cc2nc1C1CCN(C(=O)OC(C)(C)C)CC1 | -8.6 | - | - | - | -
COc1ccccc1C(=O)Nc1c(-c2ccccc2)nc2ccccn12 | -7.3 | - | - | - | -
Clc1ccccc1CSc1cc2c(nn1)-c1ccccc1CC2 | -8.1 | - | -19% | - | - | KCNQ2 patch conf=-
CCN1CCN(c2cc(N3CCc4ccccc4C3)c(F)cc2[N+](=O)[O-])CC1 | -6.9 | - | -29% | - | -
O=C(Nc1ccccc1)Nc1nc(-c2ccc(F)cc2)cs1 | - | . | . | . | .
CCOC(=O)C(C)Sc1nc(-c2ccco2)cc(C(F)(F)F)c1C#N (stereo not given) | -8.8 | - | -37% | -39% | -37% | KCNQ2 patch conf=-
O=S(=O)(c1ccc2ccccc2c1)N(CC(O)COCc1ccco1)c1ccccc1 (stereo not given) | -8.87 | - | -19.5% | - | - | KCNQ2 patch conf=+
CCc1ccc(-c2nc(CSCC(=O)N3CCN(c4ccccn4)CC3)c(C)o2)cc1 | -10 | - | -38% | -40% | -32% | KCNQ2 patch conf=-
SMILES | KCNQ2 inh | KCNQ2 pot | KCNQ2 block conf | KCNQ1 spec | CHO Tl ctr | others
CN(Cc1c(C(=O)N2CCc3ccccc3C2)nc2ccc(Cl)cn12)C(C1CC1)C1CC1 | -7.87 | - | -24.0% | - | - | KCNQ2 patch conf=+
Nc1ccccc1SCc1ccccc1Cl | - | . | . | . | .
C=CCn1c(=O)c(CCC(=O)Nc2ccc(N3CCOCC3)cc2)nc2cc(C(F)(F)F)ccc21 | - | - | . | . | .
O=C1C=C(NCc2ccc3c(c2)OCO3)CC(c2ccccc2)C1 (stereo not given) | - | . | . | . | .
C/C(=C/C=N/Nc1nc(N2CCCCC2)nc(N2CCCCC2)n1)c1ccccc1 | -7.2 | - | -29% | - | - | KCNQ2 patch conf=-
CCC(CC)C(=O)Nc1nnc(S(=O)(=O)Nc2ccccc2C)s1 | - | - | . | . | .
COC(=O)c1cc(-c2c(-c3ccc4c(c3)OCO4)noc2-c2ccsc2)cc([N+](=O)[O-])c1 | - | . | . | . | .
CN(C)c1cc(Nc2ccc(O)cc2)c([N+](=O)[O-])c2nonc12 | - | . | . | . | .
C[C@@H](CN1C2=NC[C@H](Cc3ccc(O)cc3)N2C[C@H]1Cc1ccc(O)cc1)NC(=O)CCC1CCCCC1 | - | . | . | . | .
Cc1nc2ccc(Br)cc2c(-c2ccccc2)c1C(=O)O | - | . | . | . | .
Cn1c(SCC(=O)NC2(C#N)CCCCC2)nnc1-c1cccnc1 | - | - | . | . | .
CC1=C(C(=O)NC(C)c2ccc3c(c2)OCCO3)C2(CCC(C)CC2)OC1=O (stereo not given) | -10 | - | -26% | - | - | KCNQ2 patch conf=+
Oc1c(Cl)cc(Cl)cc1/C=N/Nc1ncc(Br)cn1 | - | . | . | . | .
COc1cccc(/C=N/n2c(-c3cc(C)[nH]n3)n[nH]c2=S)c1OC | - | . | . | . | .
O=C(c1ccco1)N1CCN(C(=O)c2ccc(COc3ccc4c(c3)CCC4)o2)CC1 | - | . | . | . | .
CCCCCCCC[n+]1cccc2c3ccccc3ccc21 | - | - | . | . | .
CCOc1cc(CNCCN2CCOCC2)ccc1OCc1ccccc1Cl | - | . | . | . | .
O=C1CC(C(=O)Nc2ccc(Cl)cc2[N+](=O)[O-])C2(CCCCC2)O1 (stereo not given) | - | - | . | . | .
CCN(CC)CCN(C(=O)CCOc1ccccc1)c1nc2ccc(F)cc2s1 | - | . | . | . | .
CN(c1ccccc1C(=O)Nc1cccc(Br)c1)S(=O)(=O)c1ccccc1 | -6.7 | - | - | - | -
CCCCOc1cccc(OCCCC)c1C(=O)Nc1cc(C)on1 | -9.7 | - | -43% | -34% | -34% | KCNQ2 patch conf=+
Cc1ccc(CNC(=O)C2CCN(c3nnc(N4CCCC4=O)s3)CC2)cc1 | - | . | . | . | .
N#CCCN(C(=O)COC(=O)CCc1c[nH]c2ccccc12)c1ccccc1 | - | - | . | . | .
O=C(/C=C/Nc1ccc(Nc2ccccc2)cc1)c1cccs1 | -7.29 | - | - | - | -
O=[N+]([O-])c1ccc(Sc2cccc[n+]2[O-])c2nonc12 | -15 | - | -64% | -57% | -60% | KCNQ2 patch conf=-
SMILES | KCNQ2 inh | KCNQ2 pot | KCNQ2 block conf | KCNQ1 spec | CHO Tl ctr | others
COc1ccc(C(=O)NCC(c2ccco2)N2CCc3ccccc32)c(OC)c1 (stereo not given) | -8 | - | -31% | - | - | KCNQ2 patch conf=+
COc1cc(NC(=O)c2cc(-c3ccccc3)on2)cc(OC)c1OC | - | . | . | . | .
O=C(/C=C/c1cccc(OCc2ccccc2)c1)c1cccnc1 | -6.8 | - | -29% | - | - | KCNQ2 patch conf=-
O=C(O)c1ccc2nc(-c3ccco3)c(-c3ccco3)nc2c1 | - | . | . | . | .
COc1ccc(C(O)(C2CCCCC2)C(CN2CCOCC2)c2ccccc2)cc1 (stereo not given) | - | . | . | . | .
CCN(CC)CCCNC(=O)C1CCC(CNS(=O)(=O)c2ccc(Cl)cc2)CC1 (stereo not given) | - | . | . | . | .
O=C(NN=C1CCCC1)c1cccc(Br)c1 | - | - | . | . | .
CC(C)(C)n1nnnc1C(c1cccc(C#N)c1)N1CCC(Cc2ccccc2)CC1 (stereo not given) | - | - | . | . | .
O=C(NC(Cc1ccccc1)C(=O)O)NC12CC3CC(CC(C3)C1)C2 (stereo not given) | - | . | . | . | .
NS(=O)(=O)c1ccc(CNC(=O)c2cc(-c3cccnc3)nc3ccc(Br)cc23)cc1 | - | . | . | . | .

Screening results deposited in PubChem by Johns Hopkins Ion Channel Center.
